The results in this text go back to the supplement of paper PMC9135407.

Several values for one entry are separate records, joined by “and”; a condition that tells them apart may be missing. Equal entries are not always repeated. Structures can show the parent of a compound that is named as a salt. About 620 (11%) of roughly 5,800 compounds showed activity. The sample holds actives, similar compounds and a random draw of the others, so the mix is not that of the screen. A number with no mark means an inactive call.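 The calls were made as follows: active = score above a cut-off or among the top three wells of a plate; in these data no inactive exceeds 0.85.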 Bounds are passed on as bounds.

This test deals with primary human hepatic stellate cells (donor 1). The experiment in a line: scaled lipid accumulation score (0 = DMSO-like, 1 = nortriptyline-like); higher = stronger HSC inactivation (lipid re-accumulation), active = hit call of the paper. Conditions: 48 h.
Setting [1] is: library stock concentration: 80 uM.
The mark [2] stands for this setting: library stock concentration: 400 uM.
Where [3] appears, read: library stock concentration: 10 mM.
[4] abbreviates: library stock concentration: 3.33 mM.
Setting [5] is: library stock concentration: 2 mM.
The mark [6] stands for this setting: library stock concentration: 1 mM.

`CCN(CC)CCNC(=O)c1c(C)[nH]c(/C=C2\C(=O)Nc3ccc(F)cc32)c1C` [Sunitinib malate]: the “scaled lipid accumulation score” value reads like this: under setting [1], at most -0.009; under setting [2], at most -0.009; under setting [3], ≤ -0.07 and 0.421.

For `CCN(CC)CCNC(=O)c1c(C)[nH]c(/C=C2\C(=O)Nc3ccc(F)cc32)c1C` [Sunitinib Malate], the “scaled lipid accumulation score” value runs as follows: under setting [4], 0.775; under setting [3], 0.432.

On to `CCN(CC)CCNC(=O)c1c(C)[nH]c(/C=C2\C(=O)Nc3ccc(F)cc32)c1C.O=C(O)C[C@H](O)C(=O)O`, for which, under setting [5], the “scaled lipid accumulation score” value is 1.66 (active).

Regarding `CCC=CCC=CCC=CCC=CCCCCCCC(=O)O` [.omega.-3 Arachidonic Acid], the “scaled lipid accumulation score” value under setting [6] was at most 0.

Take `CCN(CC)CCN(Cc1ccc(-c2ccc(C(F)(F)F)cc2)cc1)C(=O)Cn1c(SCc2ccc(F)cc2)nc(=O)c2c1CCC2`: the “scaled lipid accumulation score” value reads like this: under setting [4], 0.746; under setting [3], 0.058.

For `COc1ccc(-c2coc3cc(O)ccc3c2=O)cc1` [Formononetin], the “scaled lipid accumulation score” value runs as follows: under setting [4], at most 0; under setting [3], ≤ 0 and ≤ -0.027.

Consider `Nc1ccc2cn[nH]c2c1`, for which, under setting [3], the “scaled lipid accumulation score” value is at most 0.

`CC(C)(CO)[C@@H](O)C(=O)NCCC(=O)NCCSSCCNC(=O)CCNC(=O)[C@H](O)C(C)(C)CO`: under setting [3], the “scaled lipid accumulation score” value is at most 0.

With `COC(=O)C1=C(C)NC(C)=C(C(=O)OCCCN2CCC(c3ccccc3)(c3ccccc3)CC2)[C@H]1c1cccc([N+](=O)[O-])c1` [(S)-(+)-Niguldipine hydrochloride], under setting [3], the “scaled lipid accumulation score” value was at most -0.006.

As for `COC(=O)C1=C(C)NC(C)=C(C(=O)OCCCN2CCC(c3ccccc3)(c3ccccc3)CC2)[C@H]1c1cccc([N+](=O)[O-])c1` [Niguldipine], the “scaled lipid accumulation score” value (library stock concentration: 7.7 mM) was at most -0.021.

`N#Cc1ccc2[nH]cc(CCCCN3CCN(c4ccc5oc(C(N)=O)cc5c4)CC3)c2c1` [Vilazodone HCl]: the “scaled lipid accumulation score” value under setting [4] is 0.512.

For the compound `Cl.N#Cc1ccc2[nH]cc(CCCCN3CCN(c4ccc5oc(C(N)=O)cc5c4)CC3)c2c1` [Vilazodone HCl], under setting [3], the “scaled lipid accumulation score” value was 1.1 (active).

As for `Cc1c(C(=O)N(C)C2CCCCC2)sc2nc3ccc(N)cc3n12`, under setting [3], the “scaled lipid accumulation score” value was 0.01.

In the case of `O=C(Nc1ccc2[nH]nc(-c3ccncc3)c2c1)[C@@H]1CCN(CC(=O)N2CCN(c3ccc(-c4ncccn4)cc3)CC2)C1` [listing 1 of 2 here], the “scaled lipid accumulation score” value under setting [3] was 0.909 (active).

For `O=C(Nc1ccc2[nH]nc(-c3ccncc3)c2c1)[C@@H]1CCN(CC(=O)N2CCN(c3ccc(-c4ncccn4)cc3)CC2)C1` [listing 2 of 2 here], the “scaled lipid accumulation score” value reads like this: under setting [1], at most -0.001; under setting [2], at most -0.001; under setting [5], at most -0.001.

With `O=C(Nc1ccc2[nH]ncc2c1)C1CCC1` [Rhodblock 6], the “scaled lipid accumulation score” value under setting [3] is 0.092.

Regarding `O=C(OC[C@H]1O[C@@H](OC(=O)c2cc(O)c(O)c(OC(=O)c3cc(O)c(O)c(O)c3)c2)[C@H](OC(=O)c2cc(O)c(O)c(OC(=O)c3cc(O)c(O)c(O)c3)c2)[C@@H](OC(=O)c2cc(O)c(O)c(OC(=O)c3cc(O)c(O)c(O)c3)c2)[C@@H]1OC(=O)c1cc(O)c(O)c(OC(=O)c2cc(O)c(O)c(O)c2)c1)c1cc(O)c(O)c(OC(=O)c2cc(O)c(O)c(O)c2)c1` [Tannic acid], under setting [3], the “scaled lipid accumulation score” value was at most -0.027.

For `CCN1CCC[C@H]1CNC(=O)c1c(O)c(Cl)cc(Cl)c1OC` [S(+)-Raclopride L-tartrate], the “scaled lipid accumulation score” value under setting [3] was at most 0.

In the case of `CCc1cc(Cl)c(OC)c(C(=O)NC[C@@H]2CCCN2CC)c1O`, the “scaled lipid accumulation score” value under setting [3] is 0.351.

With `CCN1CCC[C@H]1CNC(=O)c1c(O)c(Cl)cc(Cl)c1OC` [Raclopride], the “scaled lipid accumulation score” value under setting [3] is ≤ 0 and ≤ -0.006.

For the compound `CCc1cc(Cl)c(OC)c(C(=O)NC[C@@H]2CCCN2CC)c1O.Cl` [Eticlopride hydrochloride], the “scaled lipid accumulation score” value under setting [3] is 0.978 (active).

`CCCCC[C@H](O)/C=C/[C@@H]1[C@@H](C/C=C\CCCC(=O)O)[C@@H](O)C[C@@H]1O` [9a,11b-Prostaglandin F2]: under setting [6], the “scaled lipid accumulation score” value was at most -0.021.

In the case of `CCCCC[C@H](O)/C=C/[C@@H]1[C@@H](C/C=C\CCCC(=O)O)[C@@H](O)C[C@@H]1O` [11.beta.-Prostaglandin F2.alpha.], the “scaled lipid accumulation score” value under setting [6] was at most 0.

With `CCCCCCCCCCCCCCCCCCCCCCCCCCCCCCO` [n-Triacontanol], the “scaled lipid accumulation score” value under setting [6] is 0.026.

Consider `O=C(O)Cc1ccccc1Nc1c(Cl)cccc1Cl` [Diclofenac Sodium], for which the “scaled lipid accumulation score” value by setting is: under setting [4], at most 0; under setting [3], 0.007.

Turning to `COc1ccccc1CNCCCCCCNCCCCCCCCNCCCCCCNCc1ccccc1OC` [Methoctramine tetrahydrochloride], the “scaled lipid accumulation score” value under setting [3] is 0.621.

As to `O=C(O)Cc1ccccc1Nc1c(Cl)cccc1Cl` [Diclofenac Diethylamine], the “scaled lipid accumulation score” value is at most 0 under setting [4] and at most 0 under setting [3].

Take `O=C(O)Cc1ccccc1Nc1c(Cl)cccc1Cl` [Diclofenac (sodium salt)]: under setting [6], the “scaled lipid accumulation score” value is at most 0.

On to `Cl.Cl.Clc1ccccc1CNC[C@H]1CC[C@H](CNCc2ccccc2Cl)CC1`, for which, under setting [3], the “scaled lipid accumulation score” value is 1.48 (active).

For the compound `O=C(O)Cc1ccccc1Nc1c(Cl)cccc1Cl` [Diclofenac sodium], the “scaled lipid accumulation score” value was 0.036. For the same compound, under “library stock concentration: 6.3 mM”, the “scaled lipid accumulation score” value was 0.003. For the same compound, the “scaled lipid accumulation score” value under setting [3] is ≤ -0.07 and ≤ 0.

`O=C(O)Cc1ccccc1Nc1c(Cl)cccc1Cl`: the “scaled lipid accumulation score” value under setting [3] is at most 0.

As to `O=C(O)Cc1ccccc1Nc1c(Cl)cccc1Cl` [Diclofenac Potassium], the “scaled lipid accumulation score” value is, setting by setting: under setting [4], at most 0; under setting [3], at most 0.
